Reference: PubChem BioAssay (Tox21)
Inconclusive results are not listed. A call without a number means that no potency is given here. Activity calls are given as the source filed them. Calls come from the whole dose curve; as a rule, active = well fitted cell-killing curve with a large enough effect in the repeat runs; inconclusive = weak or mixed curves, or effect the other way; inactive = flat fitted curve, though single readings scatter.

Assay: qHTS assay to identify small molecule that activate the aryl hydrocarbon receptor (AhR) signaling pathway - cell viability counter screen (AID 743086);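 note: HepG2 liver cells carrying the AhR DRE luciferase reporter; nearly all actives have a fitted effect of over 45% in size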
Conditions: HepG2-AhR-luc viability, CellTiter-Fluor, 24 h; series mostly up to 70.3 µM
Source text: U.S. Tox21 Program National Center for Advancing Translational Sciences [NCATS] NIH Chemical Genomics Center [NCGC] U.S. Environmental Protection Agency [EPA] National Institutes of Environmental Health Sciences [NIEHS] National Toxicology Program [NTP] U.S. Food and Drug Administration [FDA] Tox21 Assay overview: The Aryl hydrocarbon Receptor (AhR), a member of the family of basic helix-loop-helix transcription factors, is crucial to adaptive responses to environmental changes. AhR mediates cellular responses to environmental pollutants such as aromatic hydrocarbons through induction of phase I and II enzymes but also interacts with other nuclear receptor signaling pathways A cell based HepG2-AhR-luc assay (HG2L7.5c1 cell line, developed by Dr. Michael S. Denison, University of California at Davis) was used to assess the activation of AhR. HepG2 (human hepatocellular carcinoma) cells were stably transfected with an Ah receptor-responsive firefly luciferase reporter gene plasmid containing 20 dioxin responsive elements and luciferase reporter gene. Increased luciferase activity can be used to identify the compounds that induce AhR activation. The cytotoxicity of the compounds screened against the HepG2-AhR-luc cell line was tested in parallel by measuring the cell viability using CellTiter-Fluor assay in the same wells.
Tox21 Assay Protocol Summary: 4000 cells in 5 uL/well were dispensed into white wall/solid bottom 1536-well plates using a Multidrop Combi (Thermo Fisher Scientific Inc., Waltham, MA) dispenser. After the assay plates were incubated at 37C for 5 h, 23 nL of compound or DMSO vehicle was transferred to the assay plates by a pintool station (Kalypsys, San Diego, CA). The plates were incubated at 37C for 24 hr. For cell viability measurement, 1 ul/well of CellTiter-Fluor reagent (Promega, Madison, WI) was added into the assay plates using a Flying Reagent Dispenser (FRD) (Aurora Discovery, CA),and then the assay plates were incubated at 37C for 30 min. The fluorescence intensity in the plates was measured using a ViewLux plate reader (PerkinElmer, Shelton, CT), followed by the addition of 4 uL of ONE-Glo Luciferase Assay reagent (Promega) using an FRD (Aurora Discovery). After the assay plates were incubated at room temperature for 30 min, luminescence intensity was measured using a ViewLux plate reader (Perkin Elmer).

SMILES	Potency
COc1ccc2cc3[n+](cc2c1OC)CCc1cc2c(cc1-3)OCO2	inactive
Cc1ccccc1C=O	inactive
CCn1cc(C(=O)O)c(=O)c2cc3c(cc21)OCO3	inactive
Cc1ccc(Cl)cc1	inactive
O=C(O)Cc1c[nH]c2ccccc12	inactive
C=C(CC(=O)O)C(=O)O	inactive
O=C(Cl)c1ccc(C(=O)Cl)cc1	inactive
Nc1cccc(C(F)(F)F)c1	inactive
COC(=O)/C=C\C(=O)OC	inactive
CCCCCCC(=O)O	inactive
CC[N+](CC)(CC(=O)Nc1c(C)cccc1C)Cc1ccccc1	inactive
CC(=O)OC/C=C(\C)CCC=C(C)C	inactive
CC(=O)CC(=O)N(C)C	inactive
CC(C)(C)NC[C@H](O)COc1nsnc1N1CCOCC1	inactive
C[Si](C)(C)N[Si](C)(C)C	inactive
C1CCCNCC1	inactive
O=c1c(O)c(-c2ccc(O)c(O)c2)oc2cc(O)cc(O)c12	inactive
C=CC(=O)NCOCCCC	inactive
Cc1cccc(C)c1[N+](=O)[O-]	inactive
CCCCC(CC)COC(=O)c1ccc(C(=O)OCC(CC)CCCC)cc1 (stereo not given)	inactive

SMILES	Potency
NC(N)=S	inactive
CC1(C)C(=O)N(Cl)C(=O)N1Cl	inactive
CC(C)c1ccc(C(C)C)cc1	inactive
COc1c2ccoc2cc2oc(=O)ccc12	inactive
CC(CN1c2ccccc2Sc2ccccc21)N(C)C (stereo not given)	inactive
CC(C)=CCC/C(C)=C/C=O	inactive
O=C(O)C1=NN(c2ccc(S(=O)(=O)O)cc2)C(=O)C1	inactive
N[C@@H](Cc1cc(I)c(Oc2ccc(O)c(I)c2)c(I)c1)C(=O)O	inactive
CCOC(=O)CC(=O)OCC	inactive
Clc1cccc(Cl)c1NC1=NCCN1	inactive
CC(=O)OC[C@H]1O[C@@](COC(C)=O)(O[C@H]2O[C@H](COC(C)=O)[C@@H](OC(C)=O)[C@H](OC(C)=O)[C@H]2OC(C)=O)[C@@H](OC(C)=O)[C@@H]1OC(C)=O	inactive
NC(=O)c1ncn([C@@H]2O[C@H](CO)[C@@H](O)[C@H]2O)n1	inactive
COC(=O)OC	inactive
CCCCCCCC(=O)O	inactive
COc1ccc([C@@H]2CC(=O)c3c(O)cc(O[C@@H]4O[C@H](CO[C@@H]5O[C@@H](C)[C@H](O)[C@@H](O)[C@H]5O)[C@@H](O)[C@H](O)[C@H]4O)cc3O2)cc1OC	inactive
O=C(NCC1CCCCN1)c1cc(OCC(F)(F)F)ccc1OCC(F)(F)F (stereo not given)	inactive
Cc1ccc([N+](=O)[O-])cc1N	inactive
CN1Cc2c(N)cccc2C(c2ccccc2)C1 (stereo not given)	inactive
OCC(CO)(CO)CO	inactive
CCCOCC(C)O (stereo not given)	inactive
